Six1-Eya2 inh – blocks human Six1 binding to Eya2 | 360,000 compounds, 0.56% hits | Q15475+O00167 | activity change, % (concentration not given with the values) | AlphaScreen GST-Six1/His-Eya2 binding, biochemical; stronger effect = lower value; in the data active means activity change below about -65%; inconclusive means mostly about -30% to -63%; further: on the % scale 0 is the no-effect control and ±100 the full control effect
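AlphaScreen with GST-Six1 and His-Eya2 (5X mix: 250 nM and 500 nM), glutathione donor and nickel acceptor beads; buffer 50 mM Tris pH 8.0, 300 mM NaCl, 1 mM TCEP; 1 h at 37 C in the dark.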
JMJD2A Tudor inh – JMJD2A Tudor domain (human) inhibition; O75164; AlphaScreen JMJD2A-Tudor / H3K4me3 peptide binding; Potency, µM (highest dose often 114 µM), for inactives: top-dose activity change, negative = inhibition, most hits filed as inhibitors; 390,000 compounds, 4.4% hits; AID 504339; further: potency means the concentration at half of the fitted maximal effect; on the % scale 0 is the no-effect control and ±100 the full control effect; nearly all actives have a fitted effect of over 50% in size
Target sequence (O75164 whole entry, looked up, the tested form may be a part): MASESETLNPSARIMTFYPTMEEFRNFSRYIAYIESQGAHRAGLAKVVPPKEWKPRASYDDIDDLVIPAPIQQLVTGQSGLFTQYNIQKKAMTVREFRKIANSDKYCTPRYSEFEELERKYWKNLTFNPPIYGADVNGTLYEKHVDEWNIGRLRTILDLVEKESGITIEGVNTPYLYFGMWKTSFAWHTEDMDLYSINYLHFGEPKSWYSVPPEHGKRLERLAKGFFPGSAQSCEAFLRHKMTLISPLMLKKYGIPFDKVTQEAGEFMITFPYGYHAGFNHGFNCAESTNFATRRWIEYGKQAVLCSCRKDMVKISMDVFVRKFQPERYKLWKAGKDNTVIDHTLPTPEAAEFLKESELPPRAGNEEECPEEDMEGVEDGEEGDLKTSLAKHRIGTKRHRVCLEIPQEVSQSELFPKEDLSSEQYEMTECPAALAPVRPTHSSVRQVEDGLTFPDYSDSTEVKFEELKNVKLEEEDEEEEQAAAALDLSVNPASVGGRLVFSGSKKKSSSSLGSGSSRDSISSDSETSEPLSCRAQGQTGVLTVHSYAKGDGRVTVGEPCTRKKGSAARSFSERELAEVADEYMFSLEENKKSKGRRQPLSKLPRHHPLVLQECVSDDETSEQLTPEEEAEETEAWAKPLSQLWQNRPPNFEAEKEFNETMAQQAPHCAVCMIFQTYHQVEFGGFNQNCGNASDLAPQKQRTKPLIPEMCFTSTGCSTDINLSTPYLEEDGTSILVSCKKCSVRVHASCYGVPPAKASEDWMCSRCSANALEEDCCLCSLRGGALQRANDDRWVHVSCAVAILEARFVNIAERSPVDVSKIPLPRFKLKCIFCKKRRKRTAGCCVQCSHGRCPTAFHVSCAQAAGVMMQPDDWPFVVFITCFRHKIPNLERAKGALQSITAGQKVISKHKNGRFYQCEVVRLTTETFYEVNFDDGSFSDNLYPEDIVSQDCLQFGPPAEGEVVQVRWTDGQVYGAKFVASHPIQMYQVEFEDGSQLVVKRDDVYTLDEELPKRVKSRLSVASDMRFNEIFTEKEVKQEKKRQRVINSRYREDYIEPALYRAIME
HP1b binding inh – HP1-beta chromodomain-methylated histone interaction inhibition | 390,000 compounds, 0.56% hits | P83916 | AID 540317 | Potency, µM (series often up to 114 µM), for inactives: top-dose activity change, negative = inhibition, most hits filed as inhibitors | AlphaScreen HP1-beta / biotin-H3K9me3 peptide binding; further: potency means the concentration at half of the fitted maximal effect; nearly all actives have a fitted effect of over 70% in size
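HP1-beta protein (50 nM final) preincubated 30 min at room temperature with biotinylated H3(1-18)K9me3 peptide (50 nM) in PBS pH 7.4, 0.01% Tween-20, then compound added for 30 min. AlphaScreen streptavidin donor/nickel chelate acceptor beads (10 ug/mL final), 30 min dark, luminescence read.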
BAZ2B block – blocks human BAZ2B. Potency, µM (top dose mostly 114 µM), for inactives: at the highest dose activity change, negative = inhibition, most hits filed as inhibitors. 360,000 compounds, 4.4% hits. AlphaScreen BAZ2B-H3K14Ac peptide displacement. Q9UIF8; further: potency means the concentration at half of the fitted maximal effect; on the % scale 0 is the no-effect control and ±100 the full control effect; nearly all actives have a fitted effect of over 60% in size
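Inhibition is scored as reduced AlphaScreen emission. The BAZ2B/b-H3(5-23)K14Ac complex (50 nM each) in PBS pH 7.4, 0.01% Tween-20 meets compound (up to 110 uM) for 30 min at RT before bead addition.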
G9a block – blocks human histone lysine methyltransferase G9a; Q96KQ7; G9a H3K9 monomethylation, AlphaScreen, 2 h; Potency, µM (series often up to 102 µM), inactives show at the highest dose activity, negative = inhibition, hits mostly inhibitors; 350,000 compounds, 8.8% hits; AID 504332; further: potency means the concentration at half of the fitted maximal effect; on the % scale 0 is the no-effect control and ±100 the full control effect; nearly all actives have a fitted effect of over 75% in size
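AlphaScreen read-out: biotin-H3K9 peptide (500 nM) methylation by 20 nM enzyme with 20 uM SAM, 2 h at room temperature after 15 min compound preincubation; anti-monomethyl H3K9 antibody plus donor/acceptor beads, 10 min dark.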
CtBP-E1A inh – blocks the CtBP interaction with E1A. activity change, % (test concentration not listed). AID 651724. AlphaScreen GST-E1A/His-CtBP binding, 1536-well; stronger effect = lower value. 340,000 compounds, 0.49% hits; in the data active means activity change below about -65%; inconclusive means mostly about -30% to -63%; further: on the % scale 0 is the no-effect control and ±100 the full control effect
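Steps: dispense buffer (Tris pH 8.0, NaCl 300 mM, TCEP 1 mM, BSA, Tween 20); add 5X protein mix (GST-E1A, His-CtBP, 125 nM each); pin 23 nL compound; 2 h at 37 °C, dark; add 5X beads (50 ug/mL); 1 h; read.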
* = called active by the depositor; ? = inconclusive; · = no result given; [ ] = remark or other dose. Rows were chosen to be rich in hits. Some 10% of all compounds tested hit in one or more screens of this group. Unless noted, the call rests on the fitted dose curve; in most records, active means well fitted inhibition curve with a large enough effect; inconclusive means small, poorly fitted or top-dose-only effect; inactive means no such curve, though single readings can be large or run the other way.

SMILES	Six1-Eya2 inh	JMJD2A Tudor inh	HP1b binding inh	BAZ2B block	G9a block	CtBP-E1A inh
Cc1onc(-c2ccccc2)c1C(=O)N/N=C/c1c[nH]c2ccccc12	-1.8	?	44.7µM*	?	-28.1%	6.1
CC(=O)[C@]1(O)Cc2c(O)c3c(c(O)c2[C@@H](O[C@H]2C[C@H](N)[C@H](O)[C@H](C)O2)C1)C(=O)c1c(O)cccc1C3=O	·	·	·	·	14.1µM*	·
COc1cccc(-c2nc(S(=O)(=O)c3ccccc3)c(N3CCC(C)CC3)o2)c1	·	?	9.3%	?	17.8µM*	·
O=C(NC(c1ccc2c(c1)OCO2)c1ccccn1)C1CCN(CCOc2ccccc2)CC1 (stereo not drawn)	0.6	·	·	·	·	-7.2
O=C(Nc1c2ccccc2nc2ccccc12)C(Cl)(Cl)Cl	5.6	12.9%	46.9%	10.5%	44.7µM*	6.7
Cc1ccc(NC(=O)/C(C#N)=C/c2ccc(-c3ccc(Cl)c(C(=O)O)c3)o2)cc1C	·	-20.1%	-7.5%	-26.7%	-50.7%[59 µM]	·
Cc1ccc(Nc2nc(=O)c3cccnc3s2)c(Br)c1	-2.5	-21.4%	7.2%	-27.3%	14.1µM*	-3.1
COc1cc(C(=O)Nc2sc3c(c2C#N)CCCC3)c(Br)c(OC)c1OC	·	-24.2%	-1.1%	-3.4%	-2.3%[59 µM]	·
CC1=C(/C=N/Nc2ccc([N+](=O)[O-])cc2[N+](=O)[O-])C(C)(C)CCC1	-14.4	2.82µM*	8.91µM*	3.55µM*	20µM*	-12.4
Cc1cccc(NC(=O)CSC2=Nc3ccccc3C3=NC(CCC(=O)NCc4ccc(F)cc4)C(=O)N23)c1 (stereo not drawn)	·	-11.0%	20.5%	3.2%	2.6%[59 µM]	·
O=C(CN1CCc2ccccc2C1)Nc1ccc(F)cc1	1.2	6.0%	33.4%	1.9%	19.5%[59 µM]	14.9
COc1ccc(CC(=O)NCC(c2cccs2)S(=O)(=O)c2ccc(Cl)cc2)cc1 (stereo not drawn)	·	17.8µM*	10µM*	?	8.91µM*	·
CCOC(=O)CCCCC(=O)c1[nH]c(=O)[nH]c1C[n+]1ccccc1	·	·	·	-7.5%	?	·
Cc1cccc2c(N)c3c(nc12)N(C)CC3	-0.6	17.8µM*	-19.7%	50.1µM*	50.1µM*	·
CC(N)c1csc(Nc2ccc(C(=O)NCCCO)cn2)n1 (stereo not drawn)	-68.7*	·	·	·	·	-83.4*
CC1=NN(C(N)=S)C(=O)C1N=Nc1c(C)cc(C)cc1C (stereo not drawn)	-7.0	-13.2%	6.1%	?	6.9%	-9.3
Cc1cc(=O)[nH]c(SCC(=O)Nc2nnc(SCc3ccccc3)s2)n1	-16.5	-11.3%[11.4 µM]	-5.7%	-38.9%	-6.1%	·
COc1ccccc1-c1nc(C#N)c(N2CCN(C(c3ccccc3)c3ccccc3)CC2)o1	0.5	-27.1%	-23.8%	?	4.5%[2.33 µM]	-0.6
COc1ccc(NC(=O)c2nc(SCc3ccccc3F)ncc2Cl)cc1	·	-17.9%	31.9%	-6.4%	-14.7%[59 µM]	·
COc1ccc(OC)c(CNC(=O)c2ccc3c(c2)c(C)c(C)n3Cc2ccc(Cl)cc2)c1	·	?	10.5%	-33.4%	-44.3%[59 µM]	·
O=[N+]([O-])c1cc(Cl)c2cccnc2c1O	-81.3*	20µM*	?	17.8µM*	35.5µM*	-91.5*
O=C(C1CCC(Cn2c(=O)c3sccc3n(Cc3cccc(F)c3)c2=O)CC1)N1CCOCC1 (stereo not drawn)	·	-21.3%	-12.9%	-32.8%	5.3%[59 µM]	·
CC(=O)Nc1ccc(Br)c2ccccc12	7.8	-17.4%	32.8%	-33.5%	-0.5%	-7.2
O=C(Nc1ccc2c(c1)OCCO2)C(=S)NCc1ccccc1	-21.2	-26.6%	25.9%	-27.2%	?	-2.2
Cc1cc(=O)n2c(C(=O)Nc3ccc(F)c(Cl)c3)c(C(=O)Nc3cccc(C)c3C)sc2n1	·	-22.2%	-11.7%	-1.3%	11.2µM*	·
SMILES	Six1-Eya2 inh	JMJD2A Tudor inh	HP1b binding inh	BAZ2B block	G9a block	CtBP-E1A inh
COc1ccc(Nc2nc(-c3cc4cccc(OC)c4oc3=O)cs2)cc1	3.5	-31.0%	1.5%	?	44.7µM*	-0.2
CCS(=O)(=O)N1CCc2cc(C(=O)Nc3cc(C(F)(F)F)ccc3Cl)ccc21	·	-24.5%	29.6%	-1.7%	-1.3%[59 µM]	·
CC(OC(=O)c1cccc(N2C(=O)c3ccccc3C2=O)c1)C(=O)Nc1ccc(N(C)C)cc1 (stereo not drawn)	-11.9	-12.4%	7.3%	?	16.3%[59 µM]	-5.5
COC(=O)C1C(O)CC[C@@H]2CN3CCc4c([nH]c5ccccc45)C3C[C@@H]12 (stereo partly drawn)	·	·	·	·	-34.4%[2.33 µM]	·
O=C(O)C1CCCCC1C(=O)Nc1ccc2c(c1)OCCO2 (stereo not drawn)	0.3	-15.4%	16.5%	-0.9%	2.51µM*	7.2
CCOC(=O)c1ccc([N+](=O)[O-])c(CS(=O)(=O)c2ccc(Cl)cc2)c1	-12.3	?	?	?	-17.0%[2.33 µM]	·
Cc1ccccc1-n1c(N)c(C(=O)Nc2ccc(F)cc2)sc1=S	6.6	-13.3%	-11.4%	-4.4%	11.2µM*	-16.3
Cc1sc2ncnc(OCC(=O)NC3CCS(=O)(=O)C3)c2c1C (stereo not drawn)	-3.9	-19.8%	45.7%	3.3%	47.6%[59 µM]	·
NC(=O)CC(NC(=O)c1ccccc1)c1ccc(N2CCCCCCC2)c([N+](=O)[O-])c1 (stereo not drawn)	-12.2	-35.0%	8.5%	?	44.7µM*	-8.5
Cc1[nH]n(-c2ccccc2)c(=O)c1-c1ccc(Cl)cc1	-8.2	79.4µM*	-14.2%	-6.3%	14.1µM*	-3.2
CCc1ccc(O)c(N=Cc2ccccc2O)c1	0.6	?	18.1%	?	?	-3.6
O=C(CSc1nnc(COc2ccccc2Cl)o1)NC(=O)NCc1ccco1	-8.3	?	?	39.8µM*	50.1µM*	-2.1
CC(C)CCNC(=O)[C@H](CC(C)C)NC(=O)[C@H]1O[C@@H]1C(=O)O	·	·	·	1.5%	35.5µM*	·
CCn1ccnc1CNCc1ccc(OCC(O)CN(C)Cc2ccccc2)cc1 (stereo not drawn)	-2.1	?	7.9%	?	·	·
Cc1ccc(S(=O)(=O)N2CCCN(Cc3nc4ccccc4c(=O)[nH]3)CC2)cc1	1.9	?	27.5%	-4.7%	25.1µM*	-1.2
Cc1ccc(C(=O)COC(=O)CCC(=O)Nc2ccc(Oc3ccccc3)cc2)cc1	·	4.8%	46.7%	2.4%	-1.4%[59 µM]	·
CCc1nnc(NC(=O)CS(=O)(=O)Cc2ccccc2)s1	1.2	-1.4%	-9.7%	3.1%	-7.3%	8.7
Cc1cc(NS(=O)(=O)c2ccc(NC(=O)CSc3nc4ncc(Cl)cc4[nH]3)cc2)nc(C)n1	?	-7.7%	35.1%	-3.4%	44.7µM*	-12.3
COCC(C)NCc1cccc([N+](=O)[O-])c1 (stereo not drawn)	10.1	3.16µM*	?	50.1µM*	20µM*	-4.0
CC(=O)C1=C(C)NC(SCC(N)=O)=C(C#N)C1C (stereo not drawn)	0.0	12.6µM*	?	-8.4%	?	5.0
O=S(=O)(CCc1ccccc1)N1CCOCC1	12.4	-2.6%	16.5%	-2.4%	4.8%	-1.5
